Source: PubChem
T cruzi growth-1: T. cruzi proliferation inhibition; inhibition, % at 8.34 µM; AID 624255; T. cruzi beta-gal in NIH3T3, GalScreen luminescence, 90 h; 77,000 compounds, 5.9% hits;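 active = mean inhibition above about 93%, with at least 55% of replicates each passing it, limit read from the data, passing the limit was not always enough; inconclusive = only one of those two conditions holds; inactive = neither condition holds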
C diff HTS: inhibitors of Clostridium difficile growth; 86,000 compounds, 0.25% hits; growth activity, negative = inhibition, % at 16 µg/mL (by protocol); Clostridium difficile clinical isolate growth, OD600, 24 h; active compounds read low; AID 1259249;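 active = mean growth activity at or below -80% and every replicate also at or below -80%; inconclusive = mean at or below -80% but some replicate above -80%; inactive = mean growth activity above -80%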
Pf Dd2 growth: P. falciparum Dd2 growth inhibition | SYBR Green, 72 h; active compounds read low | activity change, % at 10 µM | 94,000 compounds, 2.3% hits | AID 1159554; in the data active = activity change below about -80%; inconclusive = no clear call, values can overlap the other calls
T cruzi growth-2: Trypanosoma cruzi proliferation inhibition; shares compounds with T cruzi growth-1; T. cruzi beta-gal in NIH3T3, GalScreen luminescence, 90 h; inhibition, % at 8.35 µM; 5,600 compounds, 72% hits; AID 651739;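 active = mean replicate inhibition above about 95% and at least 55% of replicates individually reaching it, limit read from the data; inconclusive = only one of the two criteria is met; inactive = neither criterion is met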
T cruzi growth-3: blocks T. cruzi growth in NIH3T3 host cells; shares compounds with T cruzi growth-1; T. cruzi beta-gal in NIH3T3, GalScreen luminescence, 90 h; 5,600 compounds, 21% hits; AID 651740; inhibition, % at 2.09 µM;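 active = mean inhibition above about 95%, with at least 55% of replicates also reaching it, limit read from the data; inconclusive = meets just one of the two conditions; inactive = meets neither condition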
3T3 cytotox: cytotoxicity in mouse NIH/3T3 fibroblasts. shares compounds with T cruzi growth-1. NIH/3T3 viability, CellTiter-Glo ATP luminescence, 90 h. cytotoxicity (signal decrease), % at 8.35 µM. 5,600 compounds, 14% hits;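 active = mean signal decrease across replicates above about 35% based on untreated-well scatter, with enough replicates individually passing, limit read from the data; inconclusive = no rule stated though some were filed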
3T3 cytotox 2: kills mouse NIH/3T3 fibroblasts; inhibition, % at 24.9 µM; NIH/3T3 viability, CellTiter-Glo ATP luminescence, 90 h; AID 651744; shares compounds with T cruzi growth-1; 5,600 compounds, 56% hits;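 active = mean loss of cell viability signal at or above a set limit, and enough replicates individually reaching it; inconclusive = meets only the mean limit or only the replicate share; inactive = meets neither condition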
Each line names hits and unclear results; the compound was inactive in the other large screens (follow-up assays come after a bar, where shown); ! = not confirmed by another sample. The list is not random: actives were taken first. Their share in the collection is about 6.8%.

COc1ccc(-c2ccc(C3[C@H]4CNC[C@@H]3N4Cc3cc(F)ccc3F)cc2)cc1 (stereo partly specified)	none (no result: T cruzi growth-1)
CN1c2ccc(-c3cccc(F)c3)cc2[C@@H]2[C@@H](CCN2S(=O)(=O)c2cccc(F)c2)[C@@H]1CO	T cruzi growth-1 102 | T cruzi growth-2 98 | T cruzi growth-3 inactive | 3T3 cytotox 59 | 3T3 cytotox 2 105
CCC(=O)N(C)C[C@H]1Oc2ncc(/C=C/c3ccccc3)cc2C(=O)N([C@H](C)CO)C[C@@H]1C	none
N#Cc1cccc(-c2ccc3c(c2)[C@@H]2[C@@H](CCN2S(=O)(=O)c2ccccc2)[C@H](CO)N3)c1	none
C[C@H]1CN([C@@H](C)CO)C(=O)Cc2cc(NC(=O)Nc3cccc4ccccc34)ccc2O[C@@H]1CN(C)Cc1ccccc1	none
C[C@@H]1CN([C@@H](C)CO)C(=O)c2cc(NC(=O)Cn3cnnn3)ccc2O[C@H]1CN(C)CC1CCCCC1	none
COc1ccc(NC(=O)N(C)C[C@H]2OCCCC[C@@H](C)Oc3ccc(NC(=O)Nc4ccc(C(F)(F)F)cc4)cc3C(=O)N([C@@H](C)CO)C[C@H]2C)cc1	T cruzi growth-1 109 | T cruzi growth-2 105 | T cruzi growth-3 113 | 3T3 cytotox inactive | 3T3 cytotox 2 inactive
COc1ccc(-c2ccc3n(c2=O)C[C@H]2N[C@@H]3[C@@H](C(=O)N3CCCCC3)[C@@H]2CO)cc1	none (no result: T cruzi growth-1)
OC[C@@H]1[C@H](c2ccc(-c3ccccc3F)cc2)[C@H]2CN(Cc3cncnc3)CCCCN12	T cruzi growth-1 110 | T cruzi growth-2 100 | T cruzi growth-3 inactive | 3T3 cytotox inactive | 3T3 cytotox 2 38
C[C@H](CO)N1C[C@H](C)[C@@H](CN(C)Cc2ccncc2)Oc2cc(C3=CCCCC3)ccc2S1(=O)=O	T cruzi growth-1 115.5 | T cruzi growth-2 103.2 | T cruzi growth-3 102.3 | 3T3 cytotox 51.8 | 3T3 cytotox 2 104.8
COc1ccccc1S(=O)(=O)N(C)C[C@@H]1Oc2ncc(-c3ccc(C)cc3)cc2C(=O)N([C@@H](C)CO)C[C@H]1C	T cruzi growth-1 101 | T cruzi growth-2 102 | T cruzi growth-3 inactive | 3T3 cytotox inactive | 3T3 cytotox 2 55
C[C@H]1CCCCO[C@H](CN(C)C(=O)Nc2cccc3ccccc23)[C@@H](C)CN([C@@H](C)CO)C(=O)c2cc(NS(=O)(=O)c3ccc(F)cc3)ccc2O1	none
N#C[C@@H]1[C@H](c2ccc(C3=CCCCC3)cc2)[C@@H](CO)N1S(=O)(=O)c1ccccc1	none
COc1ccccc1-c1ccc([C@H]2[C@@H](C#N)N(C(=O)C3CCC3)[C@@H]2CO)cc1	none
C[C@H](CO)N1C[C@H](C)[C@@H](CN(C)C(=O)Nc2cccc(F)c2)Oc2ncc(C3=CCCC3)cc2C1=O	none (no result: T cruzi growth-1)
C/C=C/c1ccc([C@H]2[C@@H](CO)N(C(=O)C3CC3)C23CN(S(=O)(=O)CC)C3)cc1	none (no result: T cruzi growth-1)
COc1ccccc1NC(=O)N1CCCCN2[C@H](C1)[C@@H](c1ccc(-c3cccc(F)c3)cc1)[C@@H]2CO	none
O=C(Nc1ccc(F)cc1)N1C[C@H]2[C@@H](c3ccccc31)[C@H](CO)N2C(=O)c1ccccc1	T cruzi growth-1 102 | T cruzi growth-2 98 | T cruzi growth-3 inactive | 3T3 cytotox inactive | 3T3 cytotox 2 inactive
C[C@H](CO)N1C[C@H](C)[C@@H](CN(C)C(=O)Nc2ccccc2)Oc2ccc(NC(=O)Nc3ccc(F)cc3)cc2C1=O	none
C[C@@H]1CN([C@H](C)CO)C(=O)c2cc(NC(=O)Nc3ccccc3)ccc2O[C@H]1CN(C)Cc1ccc(C(F)(F)F)cc1	none
COCC(=O)Nc1ccc2c(c1)C(=O)N(C)C[C@@H](OC)[C@@H](C)CN(C(=O)NC(C)C)[C@H](C)CO2	none (no result: C diff HTS)
COc1ccc(NC(=O)Nc2ccc3c(c2)C(=O)N([C@@H](C)CO)C[C@@H](C)[C@H](CN(C)S(=O)(=O)c2ccc(OC)cc2)O3)cc1	none
C[C@@H]1CN([C@@H](C)CO)C(=O)Cc2cc(NC(=O)c3ccncc3)ccc2O[C@@H]1CN(C)Cc1ccc(-c2ccccc2)cc1	none
C[C@H]1CN([C@@H](C)CO)S(=O)(=O)c2ccc(-c3ccncc3)cc2O[C@@H]1CN(C)C(=O)C1CCC1	none (no result: C diff HTS)
CCCNC(=O)N1[C@H](CNC(C)=O)[C@@H](c2ccc(-c3ccccc3)cc2)[C@@H]1CO	T cruzi growth-1 110 | T cruzi growth-2 inactive | T cruzi growth-3 inactive | 3T3 cytotox inactive | 3T3 cytotox 2 inactive
COc1cccc(S(=O)(=O)N2CCCCN3[C@H](C2)[C@H](c2ccc(C4=CCCCC4)cc2)[C@@H]3CO)c1	none
O=C(C[C@@H]1CC[C@H]2[C@@H](COC[C@H](O)CN2Cc2ccc3c(c2)OCO3)O1)Nc1ccccc1	none (no result: C diff HTS)
C[C@H]1CN([C@@H](C)CO)C(=O)c2cccc(NS(=O)(=O)c3cn(C)cn3)c2O[C@H]1CN(C)C(=O)Nc1cccc2ccccc12	none (no result: C diff HTS)
O=C(Nc1ccccc1F)N1CCCCN2[C@H](C1)[C@H](c1ccc(C3=CCCC3)cc1)[C@@H]2CO	none
CN(C)CC(=O)Nc1ccc2c(c1)[C@@H]1C[C@@H](CC(=O)NCc3ccncc3)O[C@H](CO)[C@@H]1O2	none
C[C@@H]1CN([C@@H](C)CO)S(=O)(=O)c2ccc(C#Cc3ccccc3F)cc2O[C@H]1CN(C)C(=O)Cc1ccncc1	none (no result: T cruzi growth-1)
C[C@@H]1CN([C@H](C)CO)S(=O)(=O)c2ccc(C#Cc3ccccc3)cc2O[C@H]1CN(C)S(C)(=O)=O	none
C[C@H](CO)N1C[C@H](C)[C@H](CN(C)Cc2ccccc2)OCCCC[C@H](C)Oc2ccc(NC(=O)c3ccncc3)cc2C1=O	none
CC(C)CC#Cc1ccc2c(c1)O[C@@H](CN(C)C(=O)NC1CCCC1)[C@@H](C)CN([C@@H](C)CO)S2(=O)=O	T cruzi growth-1 120 | T cruzi growth-2 101 | T cruzi growth-3 inactive | 3T3 cytotox inactive | 3T3 cytotox 2 104
COc1ccccc1NC(=O)N1CCCCN2[C@H](CO)[C@H](c3ccc(-c4cccc(F)c4)cc3)[C@@H]2C1	T cruzi growth-1 115 | T cruzi growth-2 101 | T cruzi growth-3 110 | 3T3 cytotox inactive | 3T3 cytotox 2 37
C[C@@H]1CN([C@@H](C)CO)S(=O)(=O)c2ccc(C#CC3CCCC3)cc2O[C@H]1CN(C)C(=O)c1cccc(F)c1	T cruzi growth-1 120, Pf Dd2 growth inconclusive (no result: C diff HTS) | T cruzi growth-2 inactive | T cruzi growth-3 100 | 3T3 cytotox 41 | 3T3 cytotox 2 106
O=C(CC1CC1)N1CC[C@@H]2[C@H](CO)Nc3ccc(-c4cccc(F)c4)cc3[C@@H]21	none
